Screening results from PubChem.
p53 reactivation: mutant p53 re-activation in reporter cells; H1299 p53-A138V BP100-luciferase reporter, luminescence, 24 h; Potency, µM (series often up to 92.2 µM), usual class: activators; hit rate 0.063% among 320,000; AID 504706; note: nearly all actives have a fitted effect of over 45% in size
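H1299 (p53-null), stable ts p53-A138V + BP100-Luc; 1000 cells/well, Opti-MEM/10% FBS; cpd 4 pt, 1:5; 24 h, 37 deg C, 5% CO2; detection reagent 10 min RT; luminescence.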
NPC1 promoter act: NPC1 promoter activation. Huh7 NPC1 promoter luciferase reporter, 24 h. Potency, µM (highest dose often 9.22 µM), usual class: activators. hit rate 2.4% among 320,000; note: nearly all actives have a fitted effect of over 60% in size
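In 1536-well qHTS, Huh7 cells harboring an NPC1 promoter–luciferase construct received compound for 24 h; activation was quantified by luminescence following luciferase reagent addition.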
SMN2 splice up: SMN2 splice variant enhancement; hit rate 2.8% among 210,000; Potency, µM (series often up to 46.1 µM), usual class: activators; AID 1458; HEK293 SMN2-luciferase splicing reporter, luminescence, 30-36 h; note: nearly all actives have a fitted effect of over 55% in size
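HEK293 cells carry an SMN2 minigene-luciferase reporter in which exon 7 inclusion puts luciferase in frame. Cells were seeded at 2000 cells/well, attached for 10-12 hours, then exposed to compounds for 30-36 hours at 37C before ONE-Glo luminescence.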
Rab9 promoter act: Rab9 promoter activation. Potency, µM (titrated, usually from 9.22 µM), most hits filed as activators. hit rate 2.8% among 320,000. Huh7 Rab9 promoter-luciferase reporter, luminescence, 24 h; note: nearly all actives have a fitted effect of over 60% in size
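Quantitative HTS format; Huh7 Rab9-luciferase reporter cells (1500/well) receive compound 2 h post-plating, incubate 24 h at 37 °C, then get luciferase reagent for 10 min before luminescence reading.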
FLuc modulator: inhibits or activates purified firefly luciferase, miR-21 counter-screen. P08659. purified FLuc, Km substrates, luminescence inhibition. Potency, µM (doses to about 57.5 µM), most hits filed as inhibitors. hit rate 6.9% among 360,000. AID 588342; note: nearly all actives have a fitted effect of over 55% in size
Target sequence (P08659 whole entry, looked up): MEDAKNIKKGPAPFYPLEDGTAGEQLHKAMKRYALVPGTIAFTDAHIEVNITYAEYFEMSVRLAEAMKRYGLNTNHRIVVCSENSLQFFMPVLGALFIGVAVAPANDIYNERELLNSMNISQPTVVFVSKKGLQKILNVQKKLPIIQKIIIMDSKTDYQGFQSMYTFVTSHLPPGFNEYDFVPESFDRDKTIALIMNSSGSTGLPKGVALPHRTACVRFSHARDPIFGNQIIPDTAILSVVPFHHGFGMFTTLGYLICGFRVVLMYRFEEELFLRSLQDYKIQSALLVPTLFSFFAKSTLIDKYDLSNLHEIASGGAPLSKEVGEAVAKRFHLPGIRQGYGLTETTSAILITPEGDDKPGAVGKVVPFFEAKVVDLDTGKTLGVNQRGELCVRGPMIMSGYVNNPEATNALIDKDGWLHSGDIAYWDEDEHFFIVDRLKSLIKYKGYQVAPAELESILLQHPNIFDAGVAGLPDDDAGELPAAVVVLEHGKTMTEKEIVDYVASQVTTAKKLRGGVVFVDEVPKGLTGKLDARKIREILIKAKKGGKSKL
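Purified P. pyralis luciferase (10nM final) with 10uM D-luciferin and 10uM ATP (Km levels) in 50mM Tris acetate pH 7.5, 10mM Mg acetate, 0.01% Tween-20, 0.05% BSA; qHTS 6-point titration, ~60 µM downward; luminescence read.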
ELG1 genotoxic: inducers of genotoxicity in HEK293T ELG1-luciferase cells. HEK293T ELG1-luciferase reporter, luminescence, 16 h. Potency, µM (highest dose often 46 µM), hits mostly activators. hit rate 1.3% among 330,000; note: nearly all actives have a fitted effect of over 60% in size
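DMSO vehicle served as control against compound-treated ELG1-luciferase HEK293T cells; exposure lasted 16 hr at 37 °C and 5% CO2, followed by ONE-Glo luminescence detection after 30 min.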
Hits are given with their value; - = inactive; ? = inconclusive; . = not tested or not shown; [ ] = dose if it differs, or a comment. Hits are enriched below; roughly 7.4% of the tested compounds scored in any of these assays. Calls come from the whole dose curve; as a rule, active = well fitted curve in the direction sought with a large enough effect; inconclusive = small, poorly fitted or top-dose-only effect, or another doubt; inactive = no such curve, though single readings can be large; an effect the other way counts as inactive or inconclusive.

SMILES	p53 reactivation	NPC1 promoter act	SMN2 splice up	Rab9 promoter act	FLuc modulator	ELG1 genotoxic
CCOC(=O)Nc1ccc(NC(=O)c2ccccc2F)cc1	-	?	?	3.5µM	?	?
Cc1cccc2nc(COc3ccc(Cl)c4cccnc34)cn12	-	-	?	?	12µM	?
Cc1ccc(Sc2c(C)nn(C(=O)c3ccc(Cl)cc3)c2C)cc1	.	.	-	.	-	.
CCOc1ccc2c(ccc(/C=C\c3cc(C)c4cccnc4c3O)[n+]2C)c1	.	.	-[9.22 µM]	.	.	.
CC(=O)Oc1cccc(C(=O)Nc2ccc(NC(=O)c3cccs3)cc2)c1	-	4.5µM	.	?	-	?
COc1ccc(Cl)cc1NC(=O)CN1CCc2ccccc2C1	.	-	.	-	-	-
O=C(O)CCN1C(=O)C2C3C=CC(C3)C2C1=O (centres undefined)	-	-	-	-	-	-
Cc1ccc(/C=N/OC(=O)c2nn(C)cc2Cl)cc1	-	-	-	-	1.35µM	-
CC(=O)Nc1ccc(S(=O)(=O)N(C)CC(=O)OCC(=O)N2CCCC2=O)cc1	-	-	.	-	-	-
COc1cccc(OCc2cc(/C=N/Nc3ccc(C(=O)O)cc3)ccc2OC)c1	-	-	.	?	6.7µM	4.6µM
NNC(=O)C1CC(O)CN1S(=O)(=O)c1ccc2ccccc2c1 (centres undefined)	-	-	.	-	-	-
O=C(C1CC1)N1CCc2cc(S(=O)(=O)NCc3ccccc3)ccc21	-	-	.	-	-	-
C/C(=N\NC(=O)COc1ccc(C(C)(C)C)cc1)c1ccccc1	-	-	-	-	10.7µM	-
COc1cccc(-c2nnc(NC(=O)c3ccccc3Br)o2)c1	-	-	.	-	-	-
CC(C)Oc1ccc(C2CC(=O)N(c3cccc(/C=C/C(=O)O)c3)C2=O)cc1 (centres undefined)	-	-	.	-	23.9µM	-
COc1ccc2cc(C(=O)NCc3ccc4c(c3)CCN4C(=O)c3ccc(F)cc3)[nH]c2c1	.	.	.	.	-	.
Cc1ccc(C(=O)N/N=C\c2c(C)nn(-c3ccccc3)c2Cl)cn1	-	-	?	-	11µM	-
CCC(C)c1ccc2oc(-c3ccc(NC(=O)c4ncn[nH]4)cc3)nc2c1 (centres undefined)	?	-	-	-	2.7µM	?
CCOc1ncccc1C(=O)OCC(=O)c1ccccc1Br	-	-	-	-	13µM	-
COc1ccc(C)cc1NC(=O)NCCn1nnc2cc(S(=O)(=O)N(C)C)ccc21	.	.	.	.	-	.
Cc1ccc(NC(=O)Nc2cccn(Cc3c(F)cccc3Cl)c2=O)cc1	-	-	-	-	7.6µM	-
O=C(N/N=C/C1CC2CCC1C2)c1ccc2c(c1)OCO2 (centres undefined)	-	-	-	-	13µM	-
CC(=O)c1ccc(OCc2cc(C(=O)NC(C)CCn3cccn3)no2)cc1 (centres undefined)	.	2.82µM	.	3.98µM	15.1µM	18.3µM
COc1ccc(C)cc1NC(=O)Nc1cccc(OCc2cc(=O)n3ccc(C)cc3n2)c1	.	.	.	.	2.69µM	.
O=C(O)CCCc1nc2ccccc2s1	-	-	?	-	?	-
SMILES	p53 reactivation	NPC1 promoter act	SMN2 splice up	Rab9 promoter act	FLuc modulator	ELG1 genotoxic
O=C(c1ccco1)N1CCN(S(=O)(=O)c2cc(Cl)ccc2Cl)CC1	-	-	.	-	-	?
Fc1ccccc1NC(=S)Nc1ccc(Br)cc1	?	-	.	-	?	-
O=C(/C=C/c1ccco1)Nc1nnc(-c2ccco2)s1	-	-	.	-	-	-
Fc1ccc(-c2ccc(CNCc3ccccn3)o2)cc1	-	-	.	-	24µM	?
COc1ccc(-c2nc(Cn3c(SCc4ccc(F)cc4)nc4cccnc43)c(C)o2)cc1	.	.	.	.	10.7µM	.
COCCn1c(C)cc(C(=O)CSc2ccc3ccccc3n2)c1C	?	?	11.2µM	?	12µM	-
O=[N+]([O-])c1ccc2c(c1)nc1n2CCN(C2CCCCC2)C1	-	?	14µM	2.5µM	15µM	?
OC1CC2CC[C@H](C1)N2CCCN1c2ccccc2Sc2ccc(Cl)cc21 (some centres undefined)	.	.	-[9.22 µM]	.	.	.
C[C@H]1Cc2c(COc3ccccc3)nc3c(c2CO1)CN(S(=O)(=O)c1ccc(C#N)cc1)CC3	.	.	-[9.22 µM]	.	.	.
O=C(O)c1ccc(NCc2nc3ccccc3n2Cc2ccccc2)cc1	-	-	.	-	-	-
O=C(NCCc1ccccc1)c1ccc(Nc2nc3ccccc3n3nnnc23)cc1	.	.	-	.	-	.
O=C(/C=C/c1ccco1)c1ccc(O)cc1	?	-	-	?	13µM	?
CN1CCN(c2ccc(NC(=O)c3ccc(Br)o3)cc2)CC1	?	1.58µM	.	?	12µM	16.4µM
COc1cc(/C=C(/C#N)c2nc3ccccc3[nH]2)ccc1Oc1ncccc1[N+](=O)[O-]	-	-	-	-	-	-
Cc1ccc(/C=C/C(=O)Nc2ccc3nc(N4CCC(C)CC4)cc(C)c3c2)cc1	.	.	-	.	-	.
CC1(c2ccccc2)NC(=O)N(CC(=O)N2CCN(S(=O)(=O)c3ccccc3[N+](=O)[O-])CC2)C1=O (centres undefined)	-	-	.	-	-	-
O=C(CNC(=O)C1CCCCC1)NNC(=O)c1ccccc1Br	-	-	.	-	-	-
Cc1ccc(C)c(-c2csc(-c3c(N)c(C(=O)c4ccc5c(c4)OCO5)n4ccccc34)n2)c1	.	.	-	.	-	.
O=C(CSc1nnnn1-c1ccccc1)N1N=CCC1c1ccccc1 (centres undefined)	?	-	-	-	15.1µM	-
CS(=O)(=O)N(CC(=O)N/N=C/c1cccc2c1OCCO2)c1ccccc1Br	-	-	-	-	-	-
CCOCCOc1cccc(C(=O)NC(c2ccccc2)c2ccccc2)c1	-	-	.	-	-	-
NS(=O)(=O)c1ccc(-c2ccc(/C=N/Nc3ccc(C(=O)O)cc3)o2)cc1	-	-	.	-	7.6µM	-
Cn1sc(NC(=O)c2ccccc2Cl)nc1=O	-	-	?	-	19µM	-
Cc1nccc(-c2cc(-c3ccc(Cl)cc3Cl)no2)n1	?	1.41µM	.	1.12µM	2.39µM	?
N/C(=N\OC(=O)C12CC3CC(CC(C3)C1)C2)c1ccncc1	-	-	.	-	19µM	-
COc1cccc2cc(C(=O)N3CCCCC3C)c(=O)oc12 (centres undefined)	-	-	-	-	-	-
N[C@H](Cc1cnc[nH]1)C(=O)O	.	.	-	.	.	.
Cc1ccc(OCC(=O)Nc2ccccc2-c2ccccc2)cc1	-	?	?	?	15µM	?
Clc1ccccc1OCc1nnc(-c2ccccc2)o1	-	2.5µM	16µM	3.5µM	11µM	?
O=C(c1cccc(F)c1)N1CCC2(CC1)CCN(c1ccccn1)CC2	.	.	-	.	.	.
